Laboratory results taken from PubChem BioAssay (NCI).
Compounds without any hit were thinned out: in the full panel of roughly 83,000, 20% have a hit.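 Method: cells in 96-well plates; compound added at one concentration; 48 h incubation; percent growth measured; values under 10 scored active.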 Calls of active or inactive are those of the source.

Each compound was assayed on HL-60(TB) leukemia (assay: NCI-60 one-dose screen, 48 h (100 = growth as untreated, 0 = no growth, -100 = all killed)). Conditions: 10 µM unless noted.

| Structure (SMILES) | growth |
| --- | --- |
| C=CN(C(=O)N1CCN(c2cc3c(cc2F)c(=O)c(C(=O)O)cn3C2CC2)CC1)c1nc(-c2ccccc2)cs1 | 58.1% (inactive) |
| COc1ccc(C2SCC(=O)N2NC(=O)c2ccc(NC(=O)c3ccccn3)cc2)cc1OC (stereo unspecified) | 110% (inactive) |
| O=C(Cc1ccc(F)c(Cl)c1)Nc1cc(C2(C(F)(F)F)CC2)nn1CC1CCCCC1 | 14.8% (inactive) |
| CCc1n(Cc2ccc3ccccc3c2)c2ccccc2[n+]1Cc1ccc2ccccc2c1 | 14.3% (inactive) |
| Cc1cn(-c2cc(C(=O)Nc3cccc(-n4ccc5c(NC(=O)c6ccccc6)nccc54)c3)cc(C(F)(F)F)c2)cn1 | 3.73% (active) |
| CN(CCCCCl)P(=O)(OCc1ccc([N+](=O)[O-])o1)C(F)(F)C[C@H](NC(=O)CNC(=O)c1ccc(N=[N+]=[N-])cc1)C(=O)NCCc1ccc(O)cc1 (stereo partly specified) | 62.6% (inactive) |
| CC1(C)CCc2cc(-c3ccn(S(=O)(=O)c4ccc(Cl)cc4)n3)ccc2O1 | 71.9% (inactive) |
| CC(=O)n1c(-c2ccc(Cl)c(Cl)c2)cn(-c2ccc(Cl)cc2)c1=O | 64.8% (inactive) |
| COc1ccccc1N1C(=N)S/C(=C\c2ccc(OCc3ccccc3F)cc2)C1=O | 112% (inactive) |
| CC(=O)c1ccc(Br)c([N+](=O)[O-])c1 | 122% (inactive) |
| O=C(c1ccccc1O)N1CCCC1 | 91.8% (inactive) |
| Nc1ncnc2c1c(-c1ccc(Oc3ccccc3)cc1)nn2C[C@@H]1SSC[C@@H]1O | -0.213% (active) |
| COc1cc2ncnc(-n3ncc4cc(NC(=O)Nc5ccccc5)ccc43)c2cc1OC | -15.9% (active) |
| CC1=C(Cl)C(=O)c2cc(C)ccc2C1=O | 117% (inactive) |
| C=C1C(=O)O[C@H]2[C@H]1CC/C(CNC(=O)c1cc3ccccc3[nH]1)=C\CC[C@@]1(C)O[C@@H]21 | -41.5% (active) |
| Oc1ccccc1C=Nc1ccccc1N=Cc1ccccc1O.[Cu+2] | 55.8% (inactive) |
